Measured values: PubChem BioAssay (NCI)
Compounds without any hit were thinned out: in the full panel of roughly 83,000, 20% have a hit.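 Results are percent growth after 48 hours of single-concentration exposure. 100 means growth as in untreated cells, lower positive values show inhibition; negative values down to -100 show cell death.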 The source made the active and inactive calls. Rule for the calls: active = growth percent below 10; inactive = the rest.

Assays:
Experiment in all cases: NCI-60 one-dose screen, 48 h (100 = growth as untreated, 0 = no growth, -100 = all killed)
Conditions in all cases: 10 µM unless noted
DU-145 prostate = tested on: DU-145 prostate
K-562 leukemia = tested on: K-562 leukemia
MALME-3M melanoma = tested on: MALME-3M melanoma
MDA-MB-231 breast = tested on: MDA-MB-231 breast
RXF 393 renal = tested on: RXF 393 renal
SF-268 CNS = tested on: SF-268 CNS
SF-295 CNS = tested on: SF-295 CNS
SF-539 CNS = tested on: SF-539 CNS
UACC-257 melanoma = tested on: UACC-257 melanoma
M14 melanoma = tested on: M14 melanoma
HCT-15 colon = tested on: HCT-15 colon
HT29 colon = tested on: HT29 colon
SNB-75 CNS = tested on: SNB-75 CNS
SNB-19 CNS = tested on: SNB-19 CNS
U251 CNS = tested on: U251 CNS
PC-3 prostate = tested on: PC-3 prostate
SK-MEL-5 melanoma = tested on: SK-MEL-5 melanoma
UACC-62 melanoma = tested on: UACC-62 melanoma
LOX IMVI melanoma = tested on: LOX IMVI melanoma
SK-MEL-28 melanoma = tested on: SK-MEL-28 melanoma

Measured: growth

Cc1n[nH]c(C)c1-c1c(C)n[nH]c1C
active: DU-145 prostate 9.47% | K-562 leukemia 5.03% | MALME-3M melanoma -38.3% | MDA-MB-231 breast -14.5% | RXF 393 renal -47.8% | SF-539 CNS -54.6% | M14 melanoma -4.4% | HCT-15 colon -13.6% | HT29 colon 7.37% | U251 CNS 1.27% | SK-MEL-5 melanoma 0.89% | UACC-62 melanoma 7.89% | LOX IMVI melanoma -64.3%
inactive: SF-268 CNS 19.1% | SF-295 CNS 18.8% | UACC-257 melanoma 39.6% | SNB-75 CNS 35.2% | SNB-19 CNS 28.3% | PC-3 prostate 17.8% | SK-MEL-28 melanoma 11.9%

COc1cc(C(=O)c2cnc(-c3ccc4cc[nH]c4c3)[nH]2)cc(OC)c1OC
active: DU-145 prostate -1.47% | K-562 leukemia 8.98% | MDA-MB-231 breast -48% | SF-295 CNS 5.4% | SF-539 CNS -5.7% | M14 melanoma 4.97% | HCT-15 colon 6.36% | HT29 colon -21.6% | SNB-75 CNS 9.22% | SK-MEL-5 melanoma -63% | LOX IMVI melanoma 8.42%
inactive: MALME-3M melanoma 48.9% | RXF 393 renal 34.4% | SF-268 CNS 10% | UACC-257 melanoma 62.3% | SNB-19 CNS 23.1% | U251 CNS 10% | PC-3 prostate 18% | UACC-62 melanoma 29.4% | SK-MEL-28 melanoma 55.9%

CC(C)(C#N)N1CCN(c2ccccc2Cl)CC1
inactive: DU-145 prostate 105% | K-562 leukemia 96.4% | MALME-3M melanoma 91.2% | MDA-MB-231 breast 110% | RXF 393 renal 118% | SF-268 CNS 101% | SF-295 CNS 97.2% | SF-539 CNS 96.8% | UACC-257 melanoma 92.1% | M14 melanoma 99.2% | HCT-15 colon 103% | HT29 colon 96.4% | SNB-75 CNS 102% | SNB-19 CNS 118% | U251 CNS 102% | PC-3 prostate 102% | SK-MEL-5 melanoma 114% | UACC-62 melanoma 112% | LOX IMVI melanoma 87.3% | SK-MEL-28 melanoma 112%

C1=C2CNCC3=Cc4ccc5ccccc5c4OC23Oc2c1ccc1ccccc21
inactive: DU-145 prostate 65.3% | K-562 leukemia 18.8% | MALME-3M melanoma 60.6% | MDA-MB-231 breast 51.3% | SF-268 CNS 42.7% | SF-295 CNS 11.6% | SF-539 CNS 50.5% | UACC-257 melanoma 60.9% | HCT-15 colon 21.7% | HT29 colon 19.1% | SNB-75 CNS 34.5% | SNB-19 CNS 59.6% | U251 CNS 38.9% | PC-3 prostate 39.1% | SK-MEL-5 melanoma 35.6% | UACC-62 melanoma 25.6% | LOX IMVI melanoma 18.9% | SK-MEL-28 melanoma 46.7%
active: RXF 393 renal -3.36% | M14 melanoma 2.63%

N#Cc1c(NC(=O)c2cccc(Br)c2)sc2c1CCCC2
inactive: DU-145 prostate 89.7% | K-562 leukemia 22.5% | MALME-3M melanoma 62.4% | MDA-MB-231 breast 82.2% | RXF 393 renal 96.8% | SF-268 CNS 97.6% | SF-295 CNS 80.8% | SF-539 CNS 86.6% | UACC-257 melanoma 83.4% | M14 melanoma 72.2% | HCT-15 colon 45.8% | HT29 colon 59.5% | SNB-75 CNS 84.4% | SNB-19 CNS 81.1% | U251 CNS 88.2% | PC-3 prostate 90.9% | SK-MEL-5 melanoma 89.8% | UACC-62 melanoma 71.7% | LOX IMVI melanoma 80% | SK-MEL-28 melanoma 86.3%

O=C(CCN1CCCC1)Nc1ccc2c(NCc3ccc(F)cc3)c3ccccc3nc2c1
inactive: SF-295 CNS 22.8% | HCT-15 colon 14.3% | SK-MEL-5 melanoma 30.5% | SK-MEL-28 melanoma 30.5%
active: DU-145 prostate -38.4% | K-562 leukemia 0.876% | MALME-3M melanoma -90.4% | MDA-MB-231 breast -17.1% | RXF 393 renal -15.8% | SF-268 CNS -3.64% | SF-539 CNS 3.09% | UACC-257 melanoma -3.51% | M14 melanoma -25% | HT29 colon 0.774% | SNB-75 CNS -11% | SNB-19 CNS 4.86% | U251 CNS -39.3% | PC-3 prostate -17% | UACC-62 melanoma 1.75% | LOX IMVI melanoma -74%

c1ccc2c(-c3c4ccsc4cc4[nH]c5ccccc5c34)c[nH]c2c1
active: M14 melanoma 8.79% | HT29 colon 8.87%
inactive: DU-145 prostate 66.3% | K-562 leukemia 16% | MALME-3M melanoma 46.7% | MDA-MB-231 breast 55% | RXF 393 renal 32.2% | SF-268 CNS 40.7% | SF-295 CNS 26.7% | SF-539 CNS 17.9% | UACC-257 melanoma 66.9% | HCT-15 colon 24.7% | SNB-75 CNS 20.3% | SNB-19 CNS 48.5% | U251 CNS 38.7% | PC-3 prostate 36.1% | SK-MEL-5 melanoma 31.9% | UACC-62 melanoma 44.8% | LOX IMVI melanoma 26.9% | SK-MEL-28 melanoma 48.9%

Nc1cc(N)c2cccnc2c1O
inactive: DU-145 prostate 72.7% | K-562 leukemia 37.5% | MALME-3M melanoma 85% | MDA-MB-231 breast 78.6% | RXF 393 renal 74.9% | SF-268 CNS 83.4% | SF-295 CNS 63.2% | SF-539 CNS 66.1% | UACC-257 melanoma 76.1% | M14 melanoma 76.5% | HT29 colon 87.4% | SNB-75 CNS 104% | SNB-19 CNS 64.2% | U251 CNS 68.3% | PC-3 prostate 80.7% | SK-MEL-5 melanoma 62.9% | UACC-62 melanoma 43% | LOX IMVI melanoma 42.3% | SK-MEL-28 melanoma 73.6%

CCCCOc1ccc(/C=N/Nc2cc(C)nc3ccc(Cl)cc23)cc1
inactive: SF-268 CNS 64.9% | UACC-257 melanoma 84.1% | SNB-75 CNS 17% | SNB-19 CNS 20.7% | PC-3 prostate 20.6% | SK-MEL-5 melanoma 71.8% | UACC-62 melanoma 77.8%
active: DU-145 prostate 3.96% | K-562 leukemia -21.7% | MALME-3M melanoma -77% | MDA-MB-231 breast -49.5% | RXF 393 renal -84.2% | SF-295 CNS -83.6% | SF-539 CNS -80.5% | M14 melanoma -25.2% | HT29 colon -49.8% | U251 CNS -82.1% | LOX IMVI melanoma -94.7% | SK-MEL-28 melanoma -89.5%

O=S(=O)(NCCCNc1nccc(-c2c(-c3cccc(O)c3)nc3occn23)n1)c1ccc(Br)cc1
active: UACC-62 melanoma 8.87%
inactive: DU-145 prostate 97% | K-562 leukemia 67.3% | MALME-3M melanoma 11.5% | MDA-MB-231 breast 64.3% | RXF 393 renal 82.6% | SF-268 CNS 97.1% | SF-295 CNS 111% | SF-539 CNS 110% | UACC-257 melanoma 18.4% | M14 melanoma 29% | HT29 colon 38.9% | SNB-75 CNS 97.4% | SNB-19 CNS 118% | U251 CNS 104% | PC-3 prostate 91.1% | SK-MEL-5 melanoma 47.1% | LOX IMVI melanoma 46.8% | SK-MEL-28 melanoma 35.5%

COc1ccc(/C=C/C(=O)c2ccc(OC)c(OC)c2)cc1O
inactive: DU-145 prostate 21% | K-562 leukemia 14.7% | MALME-3M melanoma 90.9% | MDA-MB-231 breast 73% | RXF 393 renal 72.1% | SF-268 CNS 80.7% | SF-295 CNS 104% | SF-539 CNS 79.8% | UACC-257 melanoma 96.6% | M14 melanoma 97.7% | HCT-15 colon 56.5% | HT29 colon 63.8% | SNB-75 CNS 86.1% | SNB-19 CNS 82.1% | U251 CNS 25.4% | PC-3 prostate 82.4% | UACC-62 melanoma 87.1% | LOX IMVI melanoma 65.5% | SK-MEL-28 melanoma 101%

COc1cc(C2NC(c3cc(OC)c(OC)c(OC)c3)C(C#N)(C#N)C2(C#N)C#N)cc(OC)c1OC (centres undefined)
inactive: DU-145 prostate 102% | K-562 leukemia 109% | MALME-3M melanoma 96% | MDA-MB-231 breast 97.3% | RXF 393 renal 114% | SF-268 CNS 105% | SF-295 CNS 99.8% | SF-539 CNS 95.8% | UACC-257 melanoma 106% | M14 melanoma 92.9% | HCT-15 colon 97.9% | HT29 colon 105% | SNB-75 CNS 80.7% | SNB-19 CNS 98.5% | PC-3 prostate 99.3% | SK-MEL-5 melanoma 89.5% | UACC-62 melanoma 98.2% | LOX IMVI melanoma 98.2% | SK-MEL-28 melanoma 96.5%

CCCN=C(N)c1ccc(NC(=O)c2ccc(C(=O)Nc3ccc(C(N)=NCCC)cc3)cc2)cc1
inactive: DU-145 prostate 107% | K-562 leukemia 91% | MALME-3M melanoma 88.1% | MDA-MB-231 breast 96.6% | RXF 393 renal 96.5% | SF-268 CNS 95.8% | SF-295 CNS 90.3% | SF-539 CNS 92.8% | UACC-257 melanoma 101% | M14 melanoma 98.4% | HCT-15 colon 99.7% | HT29 colon 102% | SNB-75 CNS 78.1% | SNB-19 CNS 105% | PC-3 prostate 90.8% | SK-MEL-5 melanoma 27.2% | UACC-62 melanoma 90.2% | LOX IMVI melanoma 108% | SK-MEL-28 melanoma 110%
